In the library only some 6.9% were active in any assay of this set; here they are far more common.
IL-1B inflam inh: inhibitors of inflammasome signaling (IL-1 beta secretion); THP-1 LPS/ATP IL-1B secretion, AlphaLISA, 16 h; stronger effect = lower value; activity change, % at 57.5 µM; actives 4.7% (n = 360,000); in the data active means activity change below about -50%; inconclusive means mostly about -30% to -49%; further: on the % scale 0 is the no-effect control and ±100 the full control effect
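Secreted IL-1B measured by AlphaLISA bead assay after 16 h compound exposure of THP-1 cells; compounds (final up to 57.5 uM) added 1 h before LPS (250 ng/mL) and ATP (1.25 mM) stimulation; lower signal means less secretion.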
Vif-APOBEC3F blk: blocks the Vif interaction with APOBEC3F. AID 602313. Potency, µM (titrated, usually from 46.1 µM), for the others: at the highest dose activity, negative = active. HeLa A3F-eYFP + Vif (tagged APOBEC3F with the HIV-1 protein that degrades it), YFP fluorescence increase. actives 0.2% (n = 390,000); further: potency means the concentration at half of the fitted maximal effect; % of control where 0% means no effect; nearly all actives have a fitted effect of over 65% in size
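HeLa cells stably expressing Vif plus C-terminally eYFP-tagged A3F were seeded, incubated overnight at 37 deg C, dosed with compound, incubated overnight again at 37 deg C. Yellow fluorescence (Ex 488/Em 500-530) reported blocked Vif-mediated A3F-eYFP degradation.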
Giardia killer: Giardia lamblia killing; Giardia lamblia trophozoite viability; activity change, % at 7.66 µM, hits read low; actives 0.15% (n = 340,000); in the data active means activity change below about -80%; inconclusive means between about -30% and that limit;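 further: parasites exposed to compound for two days anaerobically before the ATP read; on the % scale 0 is the no-effect control and ±100 the full control effect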
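Compounds were tested on trophozoites seeded at 100 cells/well and held 48 hrs at 37 deg C anaerobically. An ATP-based luminescent kit measured the remaining live cells.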
Vif-A3G inh: blocks the Vif interaction with human APOBEC3G. Q9HC16. HeLa A3G-eYFP + Vif (tagged APOBEC3G with the HIV-1 protein that degrades it), YFP fluorescence, overnight. Potency, µM (series often up to 46.1 µM), without a hit: at the top dose activity, negative = active, most hits filed as inhibitors. actives 0.076% (n = 410,000); further: potency means the concentration at half of the fitted maximal effect; on the % scale 0 is the no-effect control and ±100 the full control effect; nearly all actives have a fitted effect of over 60% in size
Target sequence (Q9HC16 whole entry, looked up): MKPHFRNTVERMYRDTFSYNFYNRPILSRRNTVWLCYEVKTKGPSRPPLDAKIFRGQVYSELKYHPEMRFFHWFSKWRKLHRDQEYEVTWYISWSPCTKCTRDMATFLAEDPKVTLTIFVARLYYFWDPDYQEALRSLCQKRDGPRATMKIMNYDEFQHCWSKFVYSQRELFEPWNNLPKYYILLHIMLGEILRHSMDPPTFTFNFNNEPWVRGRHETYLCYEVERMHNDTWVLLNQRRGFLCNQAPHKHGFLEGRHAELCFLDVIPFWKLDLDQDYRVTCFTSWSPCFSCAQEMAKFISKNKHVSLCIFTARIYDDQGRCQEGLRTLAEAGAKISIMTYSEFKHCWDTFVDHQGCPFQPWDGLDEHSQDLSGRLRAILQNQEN
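Read-out is eYFP fluorescence (Ex 488/Em 500-530) from Vif-expressing HeLa A3G-eYFP cells; more signal means A3G escaped Vif-mediated degradation. Cells plated overnight, compound pinned in, incubated overnight at 37 deg C.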
MCF10A rereplic: DNA re-replication induction in MCF 10a cells. actives 2.9% (n = 350,000). MCF 10A DNA re-replication, Hoechst nuclear intensity, 48 h. AID 624296. Potency, µM (top dose mostly 46.1 µM), for the others: at the top dose activity, positive = re-replication, usual class: activators; further: potency means the concentration at half of the fitted maximal effect; % of control where 0% means no effect; nearly all actives have a fitted effect of over 50% in size
SW480 rerep: induces DNA re-replication in SW480 colon adenocarcinoma cells; actives 1.8% (n = 340,000); SW480 DNA re-replication, Hoechst DNA content imaging, 48 h; Potency, µM (top dose mostly 46.1 µM), for inactives: top-dose re-replication activation, usual class: activators; further: potency means the concentration at half of the fitted maximal effect; % of control where 0% means no effect; nearly all actives have a fitted effect of over 55% in size
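First, 250 cells per well were seeded. Next, compound or vehicle (23 nL) was pinned in, plates sat 48 hr at 37 C. Finally Hoechst was added for 40 min before fluorescence scanning.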
An asterisk follows results filed as active; ? = inconclusive; / = no result given. Unless noted, the call rests on the fitted dose curve; in most records, active means well fitted curve in the direction sought with a large enough effect; inconclusive means small, poorly fitted or top-dose-only effect, or another doubt; inactive means no such curve, though single readings can be large; an effect the other way counts as inactive or inconclusive.

SMILES | IL-1B inflam inh | Vif-APOBEC3F blk | Giardia killer | Vif-A3G inh | MCF10A rereplic | SW480 rerep
COc1ccc(-c2nnc3ccc(SCC(=O)N4CCCC4)nn23)cc1 | -19 | 1% | ? | -3% | 2% | -16%
Cc1ccc2oc(-c3ccc(NC(=O)COc4ccccc4)cc3O)nc2c1 | / | / | / | 1% | / | /
Cc1ccc2nc(N3C(=O)C(O)=C(C(=O)c4ccco4)C3c3cccs3)sc2c1 (centres undefined) | 66 | -19% | -24 | 1% | 21µM* | ?
O=C(Nc1ccc(CN2CCOCC2)cc1)c1ccc(-c2ccc(Br)cc2)o1 | -79* | ? | 3 | -16% | ? | ?
COc1cc(SC#N)ccc1N=Cc1c(C)[nH]n(-c2ccc(C)c(C)c2)c1=O | -98* | 0% | -9 | -1% | ? | ?
COc1ccc(CC(=O)Nc2nccs2)cc1OC | 48 | 4% | 10 | 2% | ? | 0%
Cc1nc(NC(=O)/C=C/c2ccco2)sc1C | 22 | -22% | 0 | ? | ? | 8.2µM*
COc1cccc(CNC(=O)CCC2CCCN(C/C=C/c3ccccc3OC)C2)c1 (centres undefined) | ? | 9% | 13 | 0% | 2% | -6%
CCCOc1cccc(C(=O)Nc2cc(-c3ccccc3)no2)c1 | / | ? | / | -13% | / | /
C=CCn1c(SCC)nc2ccccc2c1=O | / | / | 38 | 2% | / | /
Cc1noc(C)c1COc1cccc(C(=O)Nc2ccccc2N2CCOCC2)c1 | -101* | 6% | -14 | -6% | 11% | 0%
O=C(c1ccco1)N(CC1CCCO1)c1nc(-c2ccccc2)cs1 (centres undefined) | -10 | -3% | -11 | -3% | ? | 26%
CNc1nc2c(-c3ccc(Cl)cc3)nnn2c2ccccc12 | 0 | -9% | -5 | 2% | ? | 6%
COC(=O)C1OC(OC2CC[C@]3(C)C(CC[C@@]4(C)[C@@H]3CC=C3[C@@H]5CC(C)(C)CC[C@]5(C(=O)OC5OC(CO)C(O)C(O)C5O)CC[C@]34C)C2(C)C)C(O)C(O)C1O[C@H]1OCC(O)C(O)C1O (some centres undefined) | -56* | ? | 37 | ? | ? | -4%
CCc1nn(CCCC(=O)NCc2cc(Br)ccc2OC)c(=O)c2cc3occc3n12 | -56* | 1% | -15 | 0% | 5% | 11%
CCOC(=O)N1CCN(Cc2cc(Cl)c3cccnc3c2O)CC1 | 62 | ? | 4 | 0% | ? | 4.6µM*
COc1ccc(-c2ccc(F)cc2)cc1C1C2C=CCC(C)C2C(=O)N1Cc1ccccc1 (centres undefined) | / | / | -22 | 0% | / | /
COc1ccc(OC)c(CNC(=O)c2cc(=O)[nH]c3ccc(S(=O)(=O)N4CCCCC4C)cc23)c1 (centres undefined) | / | 9% | / | 4% | / | /
Cc1ccc(C)c(N2CCN(C(=O)Cn3nc(Cc4cccnc4)c4ccccc4c3=O)CC2)c1 | / | -4% | / | 5% | / | /
COc1ccc(NC(=O)Nc2cccc([N+](=O)[O-])c2)cc1Cl | -84* | 4% | -11 | -5% | ? | -1%
COc1cccc(/C=C/c2nc(C#N)c(NC3CCCCC3)o2)c1 | / | -6% | / | -2% | / | /
Cc1nc2ccn(Cc3ccco3)c(=O)c2cc1C(=O)NCc1ccc(Cl)cc1 | / | ? | / | -18% | / | /
CC(=NNC(=S)Nc1ccccc1Cl)c1ccccn1 | -102* | 5% | 1 | ? | ? | ?
O=C(CC(SCCO)c1ccc(F)cc1)c1ccco1 (centres undefined) | -27 | -3% | -6 | 1% | 21µM* | ?
COc1ccc(C2CC(c3ccccc3)Oc3cc(OC)ccc32)cc1 (centres undefined) | / | / | 3 | 1% | / | /
SMILES | IL-1B inflam inh | Vif-APOBEC3F blk | Giardia killer | Vif-A3G inh | MCF10A rereplic | SW480 rerep
CN(C)CC(CCC(CN(C)C)C(=O)c1ccccc1)C(=O)c1ccccc1 (centres undefined) | -100* | 0% | 3 | ? | ? | ?
COc1c(S(=O)(=O)NCCCn2ccnc2)ccc(Cl)c1Cl | 16 | 0% | -8 | -1% | 12µM* | ?
CCN(CC(=O)Nc1ccc(NC(C)=O)cc1)C(=O)/C=C/c1cn(-c2ccccc2)nc1-c1cccs1 | ? | -4% | -5 | -1% | ? | 5%
Cc1nc2ccc(NC(=O)c3ccc(Br)o3)cc2s1 | -57* | 3% | -26 | 0% | -15% | 1%
Clc1ccccc1CNc1ncnc2nc[nH]c12 | 18 | 3% | -11 | -3% | 1% | 2%
CC(c1ccccc1)N1CCC(CNC(=S)Nc2cccc(Cl)c2)C1 (centres undefined) | -80* | -6% | -8 | -1% | ? | ?
Cc1ccc(Cl)cc1N1CCN(C(=O)CN(c2ccccc2)S(=O)(=O)N(C)C)CC1 | -81* | 13% | -10 | 2% | 21% | 8%
CC(C)N1CCC2(CC1)N=C(c1ccc3c(c1)OCO3)CC(c1cc(Cl)ccc1O)N2 (centres undefined) | -117* | -5% | -18 | -23% | 5.8µM* | ?
NC(=O)COC(=O)c1ccccc1OCC(=O)Nc1ccc(Br)cc1 | / | / | / | 1% | / | /
COc1ccc(C(=O)Nc2ccccc2N2CCOCC2)cc1S(=O)(=O)N1CCOCC1 | 0 | 1% | -11 | -1% | -2% | 1%
CCC/C(O)=C1\C(=O)CC(c2ccccc2)CC1=NCCc1c(C)[nH]c2ccccc12 (centres undefined) | ? | 5% | 22 | 5% | 2% | 3%
Cc1nc(SCC(=O)NC(C)(C#N)C2CC2)c2c(-c3cccs3)csc2n1 (centres undefined) | -59* | -9% | -9 | 1% | ? | -1%
O=C(Nc1cccc(Cl)c1)Nc1cc(S(=O)(=O)N2CCOCC2)ccc1N1CCCC1 | -60* | -21% | 7 | 2% | 17% | 11%
Cc1cc(C)c(Cn2cnc(-c3ccc([N+](=O)[O-])cc3)c2)c(C)c1 | -64* | -1% | 26 | -3% | ? | 0%
CC(=O)Nc1c(Br)cc2c(c1Br)Cc1cc([N+](=O)[O-])ccc1-2 | 7 | 0% | 11 | -3% | ? | 4.1µM*
NC(=O)COC(=O)CNC(=O)c1cc(Cl)cc([N+](=O)[O-])c1 | 12 | 4% | 3 | -2% | -1% | -4%
O=C(C[n+]1cc(-c2ccc(Br)cc2)n2c1CCCCC2)c1ccccc1 | -56* | 5% | 0 | 1% | -30% | -7%
COC(=O)C1=C[C@@H](C(=O)OC)C2C3=C(C(=O)[C@@]2(C)NC(=O)c2ccccc2)[C@H](c2ccccc2)n2c(=O)n(-c4ccccc4)c(=O)n2[C@@H]3C1 (some centres undefined) | / | / | -4 | -1% | / | /
O=C1c2cccc3cccc(c23)C(=O)N1c1nccs1 | -1 | 0% | 9 | 1% | 0% | -10%
